Drawing on PubChem BioAssay (NCATS), this text covers Potency, activation and viability for 19 molecules.

Assay [1] addresses Cellular tumor antigen p53 (Homo sapiens) (UniProt P04637). The experiment in a line: Primary qHTS for small molecule compounds that upregulate eGFP-tagged delta133p53alpha (in N-terminal) cells. (AID 2060322). Further: nearly all actives have a fitted effect of over 75% in size. Further: potency means the concentration at half of the fitted maximal effect.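 On activation: cells pre-induced with doxycycline then dosed without doxycycline; series mostly up to about 56 µM; 0% = DMSO vehicle and 100% = reference activator.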 The note with it: NCI-H358 eGFP-delta133p53alpha fluorescence, 24 h; activation: hits give high values. The procedure, abridged:
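NCI-H358 cells pre-induced 24 h with 10 ng/ml doxycycline for eGFP-delta133p53alpha, plated dox-free and exposed 24 h at 37C to titrated compounds. Fixed, Hoechst-stained; gated GFP peak intensity by laser scanning cytometry, normalized to DMSO (0%) and 57.5 uM 5-azacytidine (100%).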

For assay [2] the target is unchanged. Description: Primary qHTS for small molecule compounds that upregulate eGFP-tagged delta133p53alpha (in C-terminal) cells. (AID 2060324). Further: potency means the concentration at half of the fitted maximal effect. Summed up:
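Readout: filtered GFP peak intensity of gated cells (laser scanning cytometer), normalized plate-wise to intraplate controls, DMSO wells = 0% activity. Cells: NCI-H358 D133p53a-eGFP, dox 100 ng/ml 24 h beforehand, then compound 24 h, 37 °C.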

Assay [3] addresses Aldehyde dehydrogenase, mitochondrial (Homo sapiens) (UniProt P05091). Description: qHTS for Inhibitors of the Aldehyde Dehydrogenase Family (ALDH2) Validation screens (AID 2061302; active means well fitted inhibition curve with a large enough effect; title and protocol of this record describe different tests; further: potency means the concentration at half of the fitted maximal effect). On the technique in general: Quantitative high-throughput screening tests each substance at several concentrations.
The target in assay [4] is Aldehyde dehydrogenase 1A1 (Homo sapiens) (UniProt P00352). The experiment in a line: qHTS for Inhibitors of the Aldehyde Dehydrogenase Family (ALDH1A1) Confirmatory screens (AID 2061316). Further: nearly all actives have a fitted effect of over 65% in size. Further: potency means the concentration at half of the fitted maximal effect.
Assay [5] can be described thus: BET inhibitor-based combinations targeting novel dependencies in MECOM-rearranged (r) AML: SET-2 cell line (AID 2202231). Further: nearly all actives have a fitted effect of over 35% in size. Further: potency means the concentration at half of the fitted maximal effect.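 On viability: plate controls were DMSO treated cells for no effect and wells without cells for full effect.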 To be noted: SET-2 AML cells viability, CellTiter-Glo luminescence, 48 h; viability: hits give low values, concentration not given here. Summed up:
(§1)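 Viability of cells (500 per well) is scored by luminescent CellTiter-Glo at 48 hr post-dosing. Eleven-point titrations are normalized to DMSO and empty controls and reduced to AUC values.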

Assay [6] can be described thus: BET inhibitor-based combinations targeting novel dependencies in MECOM-rearranged (r) AML: OCI-AML3 cell line (AID 2202232). Further: nearly all actives have a fitted effect of over 35% in size. Further: potency means the concentration at half of the fitted maximal effect. The note with it: Potency: OCI-AML3 viability. The procedure, abridged: as §1
Assay [7] in a line: BET inhibitor-based combinations targeting novel dependencies in MECOM-rearranged (r) AML: MV-4-11 cell line (AID 2202233). Further: nearly all actives have a fitted effect of over 45% in size. Further: potency means the concentration at half of the fitted maximal effect. The procedure, abridged:
(§2)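 Using pin-tool transfer, drugs were added in 11 doses to cells (500/well), incubated 48 hr, and assessed with CellTiter-Glo. Z-AUC is a mean-centring transformation applied separately to each screened line.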

The nature of assay [8]: BET inhibitor-based combinations targeting novel dependencies in MECOM-rearranged (r) AML: HNT-34 cell line (AID 2202234). Further: nearly all actives have a fitted effect of over 35% in size. Further: potency means the concentration at half of the fitted maximal effect. The procedure, abridged:
as §2

Assay [9] can be described thus: BET inhibitor-based combinations targeting novel dependencies in MECOM-rearranged (r) AML: AML-191 cell line (AID 2202236; further: nearly all actives have a fitted effect of over 35% in size; further: potency means the concentration at half of the fitted maximal effect). The procedure, abridged: as §1
Assay [10] can be described thus: BET inhibitor-based combinations targeting novel dependencies in MECOM-rearranged (r) AML: AML-194 cell line (AID 2202237; further: nearly all actives have a fitted effect of over 40% in size; further: potency means the concentration at half of the fitted maximal effect). Summed up:
as §1

A short description of assay [11]: qHTS for Inhibitors of the Aldehyde Dehydrogenase Family (ALDH1A2, ALDH1A3, ALDH2, ALDH3A1) (AID 2061307). Further: nearly all actives have a fitted effect of over 50% in size.
The target of assay [12] is Retinaldehyde dehydrogenase 3 (Homo sapiens) (UniProt P47895). The experiment in a line: qHTS for Inhibitors of the Aldehyde Dehydrogenase Family (ALDH1A3) Confirmatory screens (AID 2061311). Further: nearly all actives have a fitted effect of over 60% in size. Further: potency means the concentration at half of the fitted maximal effect.
The target of assay [13] is Retinal dehydrogenase 2 (Homo sapiens) (UniProt O94788). The experiment in a line: qHTS for Inhibitors of the Aldehyde Dehydrogenase Family (ALDH1A2) Confirmation screens (AID 2061314). Further: nearly all actives have a fitted effect of over 65% in size. Further: potency means the concentration at half of the fitted maximal effect.
Assay [14] is described as follows: BET inhibitor-based combinations targeting novel dependencies in MECOM-rearranged (r) AML: UCSD-AML1 cell line (AID 2202235). Further: nearly all actives have a fitted effect of over 40% in size. Further: potency means the concentration at half of the fitted maximal effect. Summed up:
as §2

Assay [15] has as its target Retinaldehyde dehydrogenase 3 (Homo sapiens) (UniProt P47895). The experiment in a line: qHTS for Inhibitors of the Aldehyde Dehydrogenase Family (ALDH1A3) Validation screen (AID 2061312). Further: on the % scale 0 is the no-effect control and ±100 the full control effect; nearly all actives have a fitted effect of over 45% in size.
Assay [16] deals with Aldehyde dehydrogenase, mitochondrial (Homo sapiens) (UniProt P05091). The experiment in a line: qHTS for Inhibitors of the Aldehyde Dehydrogenase Family (ALDH2) Confirmatory screens (AID 2061303; active means well fitted inhibition curve with a large enough effect; title and protocol of this record describe different tests; further: on the % scale 0 is the no-effect control and ±100 the full control effect; nearly all actives have a fitted effect of over 45% in size).
Assay [17] shares this target. Description: qHTS for Inhibitors of the Aldehyde Dehydrogenase Family (ALDH2) Primary screen (AID 2061308).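 Further: plate controls were vehicle for no effect and reference inhibitor for full effect; nearly all actives have a fitted effect of over 55% in size.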
For assay [18], the target named is Retinaldehyde dehydrogenase 3 (Homo sapiens) (UniProt P47895). Description: qHTS for Inhibitors of the Aldehyde Dehydrogenase Family (ALDH1A3) Primary screen (AID 2061315).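 Further: plate controls were DMSO vehicle for no effect and reference inhibitor for full effect.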

Where “and” joins values, the source holds several entries; their conditions need not be identical. Equal values may be shown once. Inconclusive results are not listed. A number with no mark means an inactive call. Calls of active or inactive are those of the source. Unless noted, the call rests on the fitted dose curve; in most records, active means well fitted curve in the direction sought with a large enough effect; inconclusive means small, poorly fitted or top-dose-only effect, or another doubt; inactive means no such curve, though single readings can be large; an effect the other way counts as inactive or inconclusive.

Sequence of Cellular tumor antigen p53 (Homo sapiens) (P04637 whole entry, looked up): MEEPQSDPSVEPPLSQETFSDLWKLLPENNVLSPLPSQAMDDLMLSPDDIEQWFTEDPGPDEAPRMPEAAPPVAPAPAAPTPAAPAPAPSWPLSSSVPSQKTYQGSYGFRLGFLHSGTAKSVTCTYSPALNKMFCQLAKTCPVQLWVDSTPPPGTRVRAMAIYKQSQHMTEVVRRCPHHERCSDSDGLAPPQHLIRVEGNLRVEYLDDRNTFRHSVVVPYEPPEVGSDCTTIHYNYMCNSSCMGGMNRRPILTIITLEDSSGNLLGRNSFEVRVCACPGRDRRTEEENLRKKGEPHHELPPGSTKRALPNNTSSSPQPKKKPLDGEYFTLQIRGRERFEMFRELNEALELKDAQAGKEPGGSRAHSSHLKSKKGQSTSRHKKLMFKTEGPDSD

In the case of `Cc1ccc(S(=O)(=O)N[C@@H](Cc2ccccc2)C(=O)CCl)cc1`, the Potency was 24.3 µM (active) in assay [1]; 26.9 µM (active) in assay [2]; 0.565 µM (active) in [4]; 18.6 µM (active) in assay [5]; 16.6 µM (active) in [6]; 13.2 µM (active) in assay [7]. Moreover, the results for the Potency in assay [8], in [9] and in assay [10] were 13.2 µM (active), 20.9 µM (active) and 23.5 µM (active), respectively. In assay [3], the Potency entry is “inactive”.

Turning to `COc1cc(/C=C(\C#N)C(=O)c2ccc(O)c(O)c2)cc(I)c1O`, the activation in assay [1] was 0.259%. In addition, the Potency in assay [2] is 16.9 µM (active); in [11], 4 µM (active); in assay [12], 8.96 µM (active); in assay [13] it was 12.7 µM (active).

For the molecule `Cc1oncc1C(=O)Nc1ccc(C(F)(F)F)cc1`, in assay [1], the activation is -3.35% and -18.5% and -19%. The Potency entry in [2], in [3] and in [14] was “inactive” throughout. Moreover, the Potency in assay [8] is 16.6 µM (active).

`CCN1CCc2nc(N)oc2CC1`: the activation in assay [1] is -8.37% and -17.5%. Besides, the Potency result in [2], in assay [3] and in [13] was “inactive” in each case.

For `C=Cc1c(C)c2cc3[nH]c(cc4nc(cc5nc(cc1[nH]2)C(C)=C5CCC(=O)O)C(CCC(=O)O)=C4C)c(C)c3C=C`, in [1], the activation was -11.7% and -48.8%. Moreover, the Potency result in [2] and in [15] was “inactive” each time. Moreover, the values for the Potency in [11], in assay [12] and in assay [4] were 10.1 µM (active), 25.2 µM (active) and 12.7 µM (active), respectively.

Consider `O=C1NC(c2cccc([N+](=O)[O-])c2)=CCN1c1ccccc1O`, for which, in assay [1], the activation was 5.67% and -12.4%. For the same molecule, the Potency entry in assay [2], in assay [3] and in assay [4] was “inactive” throughout.

Consider `C[C@]12CC[C@@H]3c4ccc(O)cc4CC[C@H]3[C@@H]1CC[C@@H]2O`, for which, in assay [1], the activation was 63.8%. The Potency entry in assay [2], in [3] and in assay [15] was “inactive” each time. In addition, the Potency is 20.9 µM (active) in assay [8], 14.8 µM (active) in assay [14], 16.6 µM (active) in assay [9] and 23.5 µM (active) in assay [10].

As to `Cc1cccc(C)c1OCC(N)C(C)C` (stereo not given), the activation in [1] was -8.7%. The Potency entry in [2], in assay [16], in assay [11] and in [13] was “inactive” each time.

As to `COc1ccccc1N1CCN(CCN2C(=O)CC3(CCCC3)CC2=O)CC1`, in assay [1], the activation was 3.57% and -22.5%. For the same molecule, the Potency result in assay [2], in assay [16], in [11], in [17], in assay [12] and in assay [13] was “inactive” in each case. Besides, the Potency result in assay [18] is “inactive”.

On to `CC#C[C@]1(O)CC[C@H]2[C@@H]3CCC4=CC(=O)CCC4=C3[C@@H](c3ccc(N(C)C)cc3)C[C@@]21C`, for which, in assay [1], the activation is 7.02%. Also, the Potency result in assay [2], in assay [3] and in [15] was “inactive” in each case. For the same molecule, in assay [10], the Potency was 18.6 µM (active).

On to `CN(C)C/C=C(/c1ccc(Br)cc1)c1cccnc1`, for which the activation in [1] is -2.82% and -52.8%. In addition, the Potency result in assay [2], in assay [16], in assay [12] and in assay [4] was “inactive” in each case.

Turning to `CC[N+](CC)(CC)CCOc1cccc(OCC[N+](CC)(CC)CC)c1OCC[N+](CC)(CC)CC`, the activation in assay [1] was -9.51% and 5.08% and -25.7%. Besides, the Potency entry in assay [2], in [3], in [6], in assay [7], in assay [8] and in assay [14] was “inactive” in each case. Further, the Potency result in [9] and in assay [10] was “inactive” each time.

With `O=C1Nc2ccc(I)cc2/C1=C/c1cc(Br)c(O)c(Br)c1`, the activation in assay [1] is -56.5%. Further, the Potency was 19 µM (active) in [2] and 18.6 µM (active) in assay [9]. Also, the Potency entry in assay [3], in [6], in [7], in [14] and in assay [10] was “inactive” throughout. Also, the viability in [5] was 96.6%.

Regarding `C[C@H](Cc1ccc(O)c(O)c1)[C@@H](C)Cc1ccc(O)c(O)c1`, the activation in assay [1] was 8.19%. Further, in assay [2], the Potency entry was “inactive”. Moreover, the Potency in assay [3] was 15.8 µM (active); in [6] it was 3.32 µM (active); in assay [7], 2.95 µM (active); in [8], 8.33 µM (active); in [9], 11.8 µM (active).

`O=Nc1c(-c2c(O)[nH]c3cc(Br)ccc23)[nH]c2ccccc12`: the activation in assay [1] is 17.1% and -39.3%. For the same molecule, the Potency result in assay [2] and in [3] was “inactive” each time. Also, the Potency in [5] is 5.25 µM (active); in [6], 11.8 µM (active); in [7] it was 0.263 µM (active); in assay [8], 2.63 µM (active); in [14], 13.2 µM (active); in [9] it was 14.8 µM (active). Also, the Potency in [10] was 14.8 µM (active).

As to `Cn1ncc(S(=O)(=O)Cc2ccccc2)c(Br)c1=O`, the activation in assay [1] is -32.8%. Besides, the Potency entry in assay [2] and in assay [11] was “inactive” each time.

In the case of `Cn1c(=O)c2[nH]c(-c3ccc(S(=O)(=O)O)cc3)nc2n(C)c1=O`, the activation in [1] was 1.02%. For the same molecule, the Potency entry in assay [2], in assay [16], in [11], in assay [12], in assay [15] and in [13] was “inactive” each time. In addition, in assay [4], the Potency result is “inactive”.

`CCN(CC)CCn1c(=O)c(Cc2ccc(OC)cc2)nc2ccccc21`: in [1], the activation is 3.86% and 2.44%. Besides, the Potency entry in [2], in [3], in assay [6], in assay [7], in assay [8] and in assay [14] was “inactive” throughout. Further, the Potency result in [9] and in [10] was “inactive” in each case. For the same molecule, the viability in assay [5] was 107%.

In the case of `C[C@@H](N)C1CCC(C(=O)Nc2ccncc2)CC1` (stereo not given in full), the activation in [1] is -43.5% and -9.78%. For the same molecule, the Potency result in assay [2], in [3], in assay [6], in assay [8], in assay [14] and in assay [9] was “inactive” throughout. In addition, in assay [10], the Potency result is “inactive”. Also, the viability in assay [5] is 110%.

As usually defined, the viability is a read-out of living cells in per cent, often relative to untreated cells.
